From PubChem BioAssay (NCI)
This is part of a sample that, as a whole, favours compounds with a hit. Of some 83,000 tested, about 20% had one in any assay.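 Cells were grown in 96-well plates and exposed to the test compound at a single concentration for 48 hours; results are reported as percent growth, with values below 10 considered active.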 Activity calls are given as the source filed them.

Assays:
Experiment in all cases: NCI-60 one-dose screen, 48 h (100 = growth as untreated, 0 = no growth, -100 = all killed)
Conditions in all cases: 10 µM unless noted
HCT-15 colon = system: HCT-15 colon
HT29 colon = system: HT29 colon
SNB-75 CNS = system: SNB-75 CNS
SNB-19 CNS = system: SNB-19 CNS
U251 CNS = system: U251 CNS
PC-3 prostate = system: PC-3 prostate
SK-MEL-5 melanoma = system: SK-MEL-5 melanoma
UACC-62 melanoma = system: UACC-62 melanoma
LOX IMVI melanoma = system: LOX IMVI melanoma
SK-MEL-28 melanoma = system: SK-MEL-28 melanoma
SK-MEL-2 melanoma = system: SK-MEL-2 melanoma
EKVX NSCLC = system: EKVX NSCLC
SN12C renal = system: SN12C renal
UO-31 renal = system: UO-31 renal
TK-10 renal = system: TK-10 renal
ACHN renal = system: ACHN renal
CAKI-1 renal = system: CAKI-1 renal
A498 renal = system: A498 renal
CCRF-CEM leukemia = system: CCRF-CEM leukemia
MOLT-4 leukemia = system: MOLT-4 leukemia

Measured: growth

C#Cc1cccc(NC(=O)Nc2ccccc2NC(=O)CCl)c1
active: HCT-15 colon -19.8% [8.25 µM] | HT29 colon -15.5% [8.25 µM] | SNB-75 CNS -83.9% [8.25 µM] | U251 CNS -85.2% [8.25 µM] | PC-3 prostate -29% [8.25 µM] | SK-MEL-5 melanoma -94.8% [8.25 µM] | UACC-62 melanoma -94.1% [8.25 µM] | LOX IMVI melanoma -94.4% [8.25 µM] | SK-MEL-28 melanoma -10.4% [8.25 µM] | SK-MEL-2 melanoma -56% [8.25 µM] | SN12C renal -68.6% [8.25 µM] | UO-31 renal -97.7% [8.25 µM] | TK-10 renal -27.8% [8.25 µM] | ACHN renal -84.1% [8.25 µM] | CAKI-1 renal -85.2% [8.25 µM] | A498 renal -93.4% [8.25 µM]
inactive: SNB-19 CNS 19.7% [8.25 µM] | EKVX NSCLC 71.9% [8.25 µM] | CCRF-CEM leukemia 22.2% [8.25 µM] | MOLT-4 leukemia 24.5% [8.25 µM]

CC1=NN(c2ccc(S(=O)(=O)O)cc2)C(=O)C1N=Nc1ccc(-c2ccc(N=Nc3ccc(OS(=O)(=O)c4ccc(C)cc4)cc3)c(S(=O)(=O)O)c2)cc1 (stereo not given)
inactive: HCT-15 colon 82.8% | HT29 colon 93.3% | SNB-75 CNS 78.8% | SNB-19 CNS 104% | U251 CNS 96.2% | PC-3 prostate 86.3% | SK-MEL-5 melanoma 104% | UACC-62 melanoma 92% | LOX IMVI melanoma 69.4% | SK-MEL-28 melanoma 103% | SK-MEL-2 melanoma 78.8% | EKVX NSCLC 107% | SN12C renal 93.6% | UO-31 renal 69.8% | TK-10 renal 97.2% | ACHN renal 102% | CAKI-1 renal 100% | A498 renal 95.2% | CCRF-CEM leukemia 67.8% | MOLT-4 leukemia 84.3%

CCc1ccccc1-n1c(N)c(C#N)c(-c2ccc(Cl)cc2)c(C#N)c1=O
active: CCRF-CEM leukemia -18.3%
inactive: HCT-15 colon 108% | HT29 colon 102% | SNB-75 CNS 90.5% | SNB-19 CNS 111% | U251 CNS 119% | PC-3 prostate 80.6% | SK-MEL-5 melanoma 106% | UACC-62 melanoma 98.6% | LOX IMVI melanoma 100% | SK-MEL-28 melanoma 113% | SK-MEL-2 melanoma 117% | EKVX NSCLC 97.7% | SN12C renal 106% | UO-31 renal 76.9% | TK-10 renal 157% | ACHN renal 107% | CAKI-1 renal 103% | A498 renal 127% | MOLT-4 leukemia 105%

COc1ccccc1/C=C1\Oc2cc(OCCN3CCC(Cc4ccccc4)CC3)ccc2C1=O
inactive: HCT-15 colon 52.5% | HT29 colon 31.2% | SNB-75 CNS 83.6% | SNB-19 CNS 90.8% | U251 CNS 78.2% | PC-3 prostate 81.8% | SK-MEL-5 melanoma 90.9% | UACC-62 melanoma 92.1% | LOX IMVI melanoma 70.7% | SK-MEL-28 melanoma 87.5% | SK-MEL-2 melanoma 116% | EKVX NSCLC 86% | SN12C renal 88.8% | UO-31 renal 65.5% | TK-10 renal 94.5% | ACHN renal 105% | CAKI-1 renal 82.5% | A498 renal 47.7% | CCRF-CEM leukemia 70.7% | MOLT-4 leukemia 72.2%

Cc1nc(/N=C(\N)NC(=O)Nc2cccc(Cl)c2)sc1C
inactive: HCT-15 colon 32% | HT29 colon 30.2% | SNB-75 CNS 21.9% | SNB-19 CNS 83.2% | U251 CNS 83.5% | PC-3 prostate 81.5% | SK-MEL-5 melanoma 80.2% | UACC-62 melanoma 60.5% | LOX IMVI melanoma 68.8% | SK-MEL-28 melanoma 69% | SK-MEL-2 melanoma 72% | EKVX NSCLC 68.3% | SN12C renal 86.4% | UO-31 renal 84% | TK-10 renal 111% | ACHN renal 78.4% | CAKI-1 renal 48.6% | A498 renal 42.4% | CCRF-CEM leukemia 68.4% | MOLT-4 leukemia 58.4%

CS(=O)(=O)Nc1cc(-c2ccc3ncnc(Nc4cccc(Cl)c4F)c3c2)cnc1Cl
active: SNB-75 CNS 9.28% | UACC-62 melanoma 8.37% | LOX IMVI melanoma 4.21% | A498 renal -32.5%
inactive: HCT-15 colon 41.9% | HT29 colon 47.6% | SNB-19 CNS 46.4% | U251 CNS 33.6% | PC-3 prostate 41.4% | SK-MEL-5 melanoma 24.7% | SK-MEL-28 melanoma 24.6% | SK-MEL-2 melanoma 28.4% | EKVX NSCLC 44.7% | SN12C renal 37.4% | UO-31 renal 28.8% | TK-10 renal 34.8% | ACHN renal 66.5% | CAKI-1 renal 19.8% | CCRF-CEM leukemia 30.4% | MOLT-4 leukemia 27.3%

CN1C(=C2C(=O)OC(C)(C)OC2=O)CCC1C(=O)NCc1ccc(Cl)cc1Cl (stereo not given)
inactive: HCT-15 colon 101% | HT29 colon 79.5% | SNB-75 CNS 107% | SNB-19 CNS 97.7% | U251 CNS 95.5% | PC-3 prostate 83% | SK-MEL-5 melanoma 91.6% | UACC-62 melanoma 86.9% | LOX IMVI melanoma 93.5% | SK-MEL-28 melanoma 93% | SK-MEL-2 melanoma 91.7% | EKVX NSCLC 97.5% | SN12C renal 93.3% | UO-31 renal 85% | TK-10 renal 93.8% | ACHN renal 97% | CAKI-1 renal 95% | A498 renal 59.5% | CCRF-CEM leukemia 86.4% | MOLT-4 leukemia 94.6%

Cc1nc2ccccc2n1-c1ncnc2c1CC(C)c1ccccc1N2C (stereo not given)
inactive: HCT-15 colon 75.4% | HT29 colon 59.5% | SNB-75 CNS 70.3% | SNB-19 CNS 86% | U251 CNS 78.8% | PC-3 prostate 67.2% | SK-MEL-5 melanoma 91.3% | UACC-62 melanoma 71.2% | LOX IMVI melanoma 82.7% | SK-MEL-28 melanoma 91.7% | SK-MEL-2 melanoma 78.3% | EKVX NSCLC 92.7% | SN12C renal 87.8% | UO-31 renal 71.3% | TK-10 renal 97.4% | ACHN renal 93.2% | CAKI-1 renal 79.9% | A498 renal 70.4% | CCRF-CEM leukemia 76.3% | MOLT-4 leukemia 60.3%

Cc1nc2nc(SCC(=O)O)[nH]c2c(=O)[nH]1
inactive: HCT-15 colon 103% | HT29 colon 96.8% | SNB-75 CNS 110% | SNB-19 CNS 92.5% | U251 CNS 96.8% | PC-3 prostate 96.6% | SK-MEL-5 melanoma 100% | UACC-62 melanoma 96.4% | LOX IMVI melanoma 95.3% | SK-MEL-28 melanoma 106% | SK-MEL-2 melanoma 96% | EKVX NSCLC 108% | SN12C renal 100% | UO-31 renal 92.2% | TK-10 renal 101% | ACHN renal 110% | CAKI-1 renal 99.2% | A498 renal 81.5% | CCRF-CEM leukemia 97.2% | MOLT-4 leukemia 103%

CCCCOc1nc2ccc(OC)cc2cc1-c1cc(-c2ccc(Cl)cc2)nc(-c2ccc(Cl)cc2)c1
inactive: HCT-15 colon 104% | HT29 colon 104% | SNB-75 CNS 91.2% | SNB-19 CNS 93.6% | U251 CNS 102% | PC-3 prostate 96.9% | SK-MEL-5 melanoma 102% | UACC-62 melanoma 93.5% | LOX IMVI melanoma 101% | SK-MEL-28 melanoma 104% | SK-MEL-2 melanoma 103% | EKVX NSCLC 98.2% | SN12C renal 101% | UO-31 renal 90% | TK-10 renal 104% | ACHN renal 96.3% | CAKI-1 renal 104% | A498 renal 83.5% | CCRF-CEM leukemia 103% | MOLT-4 leukemia 113%

C#Cc1cccc(NC(=O)c2ccc(NC(=O)C=C)cc2)c1
inactive: HCT-15 colon 60.9% [8.25 µM] | HT29 colon 44% [8.25 µM] | SNB-75 CNS 39.4% [8.25 µM] | SNB-19 CNS 84.5% [8.25 µM] | U251 CNS 80.6% [8.25 µM] | PC-3 prostate 67.7% [8.25 µM] | SK-MEL-5 melanoma 97.7% [8.25 µM] | UACC-62 melanoma 73.9% [8.25 µM] | LOX IMVI melanoma 79.6% [8.25 µM] | SK-MEL-28 melanoma 98.2% [8.25 µM] | SK-MEL-2 melanoma 79.3% [8.25 µM] | EKVX NSCLC 102% [8.25 µM] | SN12C renal 67.5% [8.25 µM] | TK-10 renal 69.9% [8.25 µM] | ACHN renal 63.8% [8.25 µM] | CAKI-1 renal 63.2% [8.25 µM] | A498 renal 40.8% [8.25 µM] | CCRF-CEM leukemia 71.5% [8.25 µM] | MOLT-4 leukemia 76.8% [8.25 µM]
active: UO-31 renal -67.2% [8.25 µM]

c1ccc(-c2nc3sc(-c4ccccc4)cn3n2)cc1
inactive: HCT-15 colon 91.6% | HT29 colon 90.3% | SNB-75 CNS 84.3% | SNB-19 CNS 88.5% | U251 CNS 93.6% | PC-3 prostate 63% | SK-MEL-5 melanoma 80% | UACC-62 melanoma 66.9% | LOX IMVI melanoma 83.3% | SK-MEL-28 melanoma 107% | SK-MEL-2 melanoma 94.7% | EKVX NSCLC 78.6% | SN12C renal 79.5% | UO-31 renal 46.9% | TK-10 renal 127% | ACHN renal 85.5% | CAKI-1 renal 90.8% | A498 renal 86% | CCRF-CEM leukemia 86.8% | MOLT-4 leukemia 88.6%

CCc1ccc(Oc2c(-c3ccc(OCc4ccc(Cl)cc4)cc3O)n[nH]c2C(F)(F)F)cc1
inactive: HCT-15 colon 12.8% | HT29 colon 86.1% | SNB-75 CNS 36.6% | SNB-19 CNS 25.4% | PC-3 prostate 13.9% | UACC-62 melanoma 17.9% | SK-MEL-28 melanoma 22.9% | SK-MEL-2 melanoma 11.4% | EKVX NSCLC 15.7% | SN12C renal 15.3% | TK-10 renal 16.1% | CAKI-1 renal 29.6% | A498 renal 11.2% | CCRF-CEM leukemia 11.7%
active: U251 CNS 9.9% | SK-MEL-5 melanoma -14% | LOX IMVI melanoma 7.09% | UO-31 renal -10.4% | ACHN renal 5.7% | MOLT-4 leukemia -3.23%

CCOC(=O)c1sc2ncc(-c3ccc(OC)cc3)n2c1C
inactive: HCT-15 colon 90.2% | HT29 colon 102% | SNB-75 CNS 92% | SNB-19 CNS 92.4% | U251 CNS 105% | PC-3 prostate 92.1% | SK-MEL-5 melanoma 94.3% | UACC-62 melanoma 78.6% | LOX IMVI melanoma 93.4% | SK-MEL-28 melanoma 106% | SK-MEL-2 melanoma 103% | EKVX NSCLC 94.8% | SN12C renal 92.1% | UO-31 renal 79.3% | TK-10 renal 156% | CAKI-1 renal 96.3% | A498 renal 107% | CCRF-CEM leukemia 94.6% | MOLT-4 leukemia 94.5%
active: ACHN renal -100%

CN1C(=O)CNC(=O)[C@H](NC(=O)c2nc3ccccc3cc2O)CSSC[C@H]1C(=O)NCCc1nc2ccccc2cc1O
active: LOX IMVI melanoma -11.5% | SK-MEL-2 melanoma -17.1% | MOLT-4 leukemia 0.111%
inactive: HCT-15 colon 99.7% | HT29 colon 17.6% | SNB-75 CNS 129% | SNB-19 CNS 87% | U251 CNS 71.4% | PC-3 prostate 55.7% | SK-MEL-5 melanoma 38% | UACC-62 melanoma 34.9% | SK-MEL-28 melanoma 62.8% | EKVX NSCLC 73.9% | SN12C renal 69.2% | UO-31 renal 56.5% | TK-10 renal 67.9% | ACHN renal 78.6% | CAKI-1 renal 105% | A498 renal 131% | CCRF-CEM leukemia 23.5%
